Screening data deposited in PubChem BioAssay by National Center for Advancing Translational Sciences (NCATS).
Hits are enriched below; roughly 9.4% of the tested compounds scored in any of these assays.
SARS PLpro yeast: qHTS of Yeast-based Assay for SARS-CoV PLP | S. cerevisiae expressing SARS-CoV PLpro, growth rescue | Potency, µM (titrated, usually from 32.9 µM), for inactives: at the top dose activity, positive = growth rescue, most hits filed as activators | 330,000 compounds, 0.19% hits | AID 485353, 2010; calls by dose curve; further: 0% is about no effect; nearly all actives have a fitted effect of over 55% in size
AMA1 RON2 block: qHTS for Inhibitors of AMA1-RON; Towards Development of Antimalarial Drug Lead: Primary Screen; Potency, µM (series often up to 58.2 µM), without a hit: top-dose activity change, negative = inhibition, actives largely listed as inhibitors; AlphaScreen AMA1-biotinylated RON2 peptide binding; Plasmodium falciparum AMA1 (3D7) - RON2 peptide interaction; 360,000 compounds, 0.2% hits;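 further: 0% = vehicle wells and -100% = peptide control; nearly all actives have a fitted effect of over 45% in size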
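AMA1 (3D7) with his tag at 25 nM final met compounds first, then biotinylated RON2 peptide at 25 nM; detection used donor plus acceptor beads, 10 µg/mL apiece, read by AlphaScreen after 30 min at room temperature.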
Pf growth 48h: Primary qHTS for delayed death inhibitors of the malarial parasite plastid, 48 hour incubation; AID 504832, 2011; Potency, µM (top dose mostly 28.7 µM), for the others: at the highest dose activity change, negative = inhibition, actives largely listed as inhibitors; P. falciparum luciferase growth in erythrocytes, 48 h; 310,000 compounds, 5.9% hits; further: on the % scale 0 is the no-effect control and ±100 the full control effect
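Cell-based growth assay: transgenic P. falciparum expressing firefly luciferase, cultured in red cells within RPMI 1640 containing 0.5% w/v Albumax, 24 mM bicarbonate and gentamycin. A drop in luciferase activity indicates inhibition.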
Pf growth 96h: Primary qHTS for delayed death inhibitors of the malarial parasite plastid, 96 hour incubation; P. falciparum luciferase reporter growth, 96 h; Potency, µM (doses to about 28.7 µM), for the others: at the highest dose activity change, negative = inhibition, actives largely listed as inhibitors; 320,000 compounds, 6.9% hits; AID 504834, 2011; further: on the % scale 0 is the no-effect control and ±100 the full control effect
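Infected RBCs, 2% Hct / 0.05% parasitemia final; luciferase-reporter P. falciparum; cpd 96 h, 37 C, 5% CO2; luciferase detection reagent; luminescence.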
* = called active by the depositor; ? = inconclusive; · = no result shown; ! = a repeat was not active; [ ] = another dose, or the depositor's remark. Unless noted, the call rests on the fitted dose curve; in most records, active means well fitted curve in the direction sought with a large enough effect; inconclusive means small, poorly fitted or top-dose-only effect, or another doubt; inactive means no such curve, though single readings can be large; an effect the other way counts as inactive or inconclusive. Potency means the concentration at half of the fitted maximal effect.

SMILES | SARS PLpro yeast | AMA1 RON2 block | Pf growth 48h | Pf growth 96h
CCCc1[nH]n(-c2ccc([N+](=O)[O-])cc2)c(=O)c1C=NCCN1CCNCC1 | 1% | · | 19% | 4%
Cc1ccccc1NC(=O)N(C(C)C)C(C)C | 5% | 2% | · | 9.3µM*
Cc1ccc2nc(N)[nH]c(=O)c2c1Sc1ccncc1 | · | · | 4.8µM* | 2.1µM*
O=P(CCCCCCCCCP(=O)(c1ccccc1)c1ccccc1)(c1ccccc1)c1ccccc1 | -17% | -6% | 1.3µM* | ·
O=C(C[n+]1cc(-c2ccc(Cl)c(Cl)c2)n2c1CCC2)OCc1ccccc1 | 9% | -7% | 0% | 11%
CSc1ccc(-c2sc(Nc3cccc4ccccc34)n[n+]2-c2ccccc2)cc1 | -4% | 24% | ? | ?
CCOCC(=O)Nc1ccc(S(=O)(=O)N2CCC(c3nc4ccccc4[nH]3)CC2)cc1 | -1% | 0% | 10µM* | ?
Cc1ccc(N(CC(=O)NCc2ccc(F)cc2)S(=O)(=O)c2cccs2)cc1 | 5%[6.58 µM] | -2% | · | 4.7µM*
CCOC(=O)c1oc2ccccc2c1NC(=O)CN1CCOCC1 | -2% | -4% | 6% | 21%
CCN1CCN(Cc2ccc(NC(=O)c3ccc(C)c(NC(=O)c4cc(-c5ccc(Br)cc5)n[nH]4)c3)cc2C(F)(F)F)CC1 | 0% | 0% | 1µM* | 1.9µM*
CCC(C)C(NS(=O)(=O)c1ccc(C)cc1)C(=O)NCCCN1CCOCC1 (stereo unspecified) | 3% | 11% | 7% | -30%
COc1ccc(C(NC(=O)C2CCN(CCCc3ccccc3)CC2)c2ccccn2)cc1 (stereo unspecified) | · | 20% | · | ·
COc1ccc(N2C(=O)[C@@H]3[C@H](C2=O)[C@H](C(C)=O)N2c4ccccc4C=C[C@@H]32)cc1 | 0% | -6% | ? | ?
Cn1ncc(Br)c1NC(=O)c1ccco1 | -1% | 7% | 11% | 61%
Cc1ccc(C2=NN(C(=O)c3ccccc3F)C(c3ccccc3F)C2)cc1 (stereo unspecified) | -7% | -8% | 4.1µM* | -42%
CCOP(=O)(OCC)C(NS(=O)(=O)c1ccccc1)C(Cl)(Cl)Cl (stereo unspecified) | -2% | 5% | -11% | 41%
COc1cccc(NC(=O)CNC(=O)N2CC(=O)Nc3ccccc32)c1 | 4% | 0% | 61% | 49%
CCOc1ccc(C(=O)CCC(=O)NCC(=O)Nc2ccc(F)c(F)c2F)cc1 | · | 1% | · | ·
CCCn1c(=O)c(C(=O)NCCc2ccccc2)c(O)c2ccccc21 | 4% | 13% | 215% | 15µM*
CCOc1ccc(/C=C/C(O)=C2/C(=O)N(C)C3(C)CC2c2ccccc2O3)cc1OC (stereo unspecified) | 0% | -12% | 6.6µM* | 20%
O=C(NC1CCCCCC1)C1c2ccccc2C(=O)N1Cc1ccco1 (stereo unspecified) | -11% | -2% | 0% | 1µM*
CCOC(=O)c1c(C)oc2c1C(=O)c1ccccc1C2=O | -1% | -11% | 0.74µM* | -3%
CCc1cccc(CC)c1NC(=O)c1ccccc1CCc1ccccc1 | -6% | -5% | 15µM* | 0%
CCC1CN(C(=O)N2CCC(C(=O)NCc3ccccc3OC)CC2)c2cc(C)ccc2O1 (stereo unspecified) | -1% | 0% | ? | ?
CC(=O)Nc1ccc(OCC(O)CN2CCN(c3cccc(Cl)c3)CC2)cc1 (stereo unspecified) | -4% | -11% | ? | 10µM*
SMILES | SARS PLpro yeast | AMA1 RON2 block | Pf growth 48h | Pf growth 96h
CN1CCc2c(sc(NC(=O)c3ccc4ccccc4c3)c2C(N)=O)C1 | -6% | · | -70% | ?
Cc1ccc(C2=NN(C(=O)c3cccs3)C(c3ccccc3O)C2)cc1 (stereo unspecified) | 0% | -2% | ? | 24%
Cc1ccc2nc(N3C(=O)C(O)=C(C(=O)c4ccco4)C3c3ccc(O)cc3)sc2c1 (stereo unspecified) | 3% | · | -8% | ?
Cc1cc(Cl)ccc1C(=O)C1CCCN(C(=O)c2cccnc2C)C1 (stereo unspecified) | 2% | 0% | 7% | -13%
CC(=O)N/C(=C\c1ccccc1)C(=O)Nc1ccc(O)cc1 | 1% | 2% | -2% | 60%
COc1cccc(CNC(=O)c2ccc(Cl)c(S(=O)(=O)N3CCOCC3)c2)c1 | -6% | 7% | 8.3µM* | 6.6µM*
COc1ccccc1N(C)S(=O)(=O)c1ccc(C(=O)N(C)Cc2ccc(OC(F)F)cc2)cc1 | 5% | -13% | 12µM* | ?
COc1ccc(N2CCN(C(=O)Cn3c(=O)[nH]c4ccccc4c3=O)CC2)cc1 | 1% | · | 12% | 10µM*
COC(=O)C1=C(C)Nc2[nH]c(=S)[nH]c(=O)c2C1c1ccc(OC)cc1 (stereo unspecified) | 1% | 88% | 7% | 6%
NC(=O)c1ncn([C@@H]2O[C@H](CNS(=O)(=O)c3cc(S(=O)(=O)c4ccccc4)cs3)[C@@H](O)[C@H]2O)n1 | · | 7% | · | ·
CCOC(=O)N1CCN(C(=O)Nc2ccc3nc(-c4ccccn4)c(-c4ccccn4)nc3c2)CC1 | 3% | 30% | -12% | -13%
CC(C)COCC(CN(Cc1ccccc1)c1ccccc1)N1CCCC1 (stereo unspecified) | -1% | -5% | 11µM* | ?
NC(=O)Cn1c(=O)n(Cc2ccco2)c(=O)c2c3c(sc21)CCCCC3 | ? | -29% | ? | -17%
CCOc1ccccc1C(=O)NCC(=O)OCC(=O)N1C(C)CCCC1C (stereo unspecified) | 8% | 1% | -1% | -13%
O=C(C1CC(=O)N(c2ccc3c(c2)OCCO3)C1)N1CCN(S(=O)(=O)c2ccccc2F)CC1 (stereo unspecified) | · | 0%[11.6 µM] | · | ·
COCCN1CCC(CNCc2cn[nH]c2-c2ccc(C)c(C)c2)C1 (stereo unspecified) | -2% | -3% | ? | -8%
O=c1[nH]c2ccc([N+](=O)[O-])cc2[nH]1 | · | 15% | · | ·
OCCOc1ccc(CN2CCCC(N3CCN(c4ccc(F)cc4)CC3)C2)cc1 (stereo unspecified) | -2% | -6% | -36% | 358%
CCN(CC)c1ccc(S(=O)(=O)N2CCOCC2)cc1NC(=O)COC(=O)/C=C/c1ccccc1 | · | -10% | · | ·
COc1ccccc1-c1c(-c2ccc(O)cc2O)n[nH]c1C(F)(F)F | 1% | 69% | ? | 13µM*
CN(C)CCn1c(=N)n(CC(O)c2ccc(Cl)c(Cl)c2)c2ccccc21 (stereo unspecified) | 0% | 2% | 0.74µM* | 1%
Nc1ncnc2c1ncn2C1OC(CO)C2OC21 (stereo unspecified) | · | -5% | · | ·
COc1cc(F)ccc1S(=O)(=O)N1CCN(Cc2ccccc2)CC1 | 4% | -4% | -11% | ?
O=C(NCc1cccnc1)C(Cl)(Cl)Cl | -16% | 14% | -13% | 3.7µM*
